Experimental findings from PubChem BioAssay (NCATS) are described below.

Experiment [1] concerns the target Methanococcus maripaludis chaperonin (MmCpn) (UniProt Q6LX38). Nature of the experiment: High-Throughput Screening for Modulators of Cytosolic Chaperonin Activity: MmCpn Primary Screen (AID 488978).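 Note: 50 nM MmCpn enzyme hydrolysing 30 µM ATP at 37 °C; 0% is about no effect.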 The gist of the method:
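Measures ATPase turnover of the M. maripaludis chaperonin (50 nM final) against 30 uM ATP over 10 min at 37C, with compound added 5 min beforehand at room temperature. ADP is quantified by HTRF immunodetection.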

The target in experiment [2] is Transient receptor potential cation channel subfamily V member 1 (Homo sapiens) (UniProt Q8NER1). As to the kind of experiment: HTS Assay for Compounds that Act as Enhancers of the Vanilloid Receptor 1 (AID 488979). Note: 0% is about no effect. The gist of the method:
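TRPV1 cells loaded with Fluo-8 calcium dye; compound added and Ca2+ signal (ex 480/em 520 nm) followed 3 min, then capsaicin at EC20 added and read 2 more min to detect enhancement.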

Experiment [3] has as its target Thyrotropin receptor (Homo sapiens) (UniProt P16473). Nature of the experiment: qHTS Assay for Antagonists of the Thyroid Stimulating Hormone Receptor (AID 488980). Note: series mostly up to about 58 µM; 0% is about no effect. The gist of the method: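 Cells expressing human TSHR (HEK293) are dispensed in HBSS/HEPES containing 70 uM RO 20-1724, compound is added, then TSH at EC80 (4 nM final). Antibody in lysis buffer follows, 30 minutes at room temperature before HTRF detection.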

The target of experiment [4] is D(1A) dopamine receptor (Homo sapiens) (UniProt P21728). As to the kind of experiment: HTS Assay for Allosteric Agonists of the Human D1 Dopamine Receptor: Primary Screen for Potentiators (AID 488982). Note: 0% is about no effect. The method, boiled down: (§1)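 Tetracycline-induced HEK293 Trex D1 cells with forced coupling to calcium, loaded with no-wash calcium dye; kinetic fluorescence read 180 s after compound addition for agonism, then a further 180 s after an EC20 dopamine challenge for potentiation.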
Chain of D(1A) dopamine receptor (Homo sapiens) (P21728 whole entry, looked up): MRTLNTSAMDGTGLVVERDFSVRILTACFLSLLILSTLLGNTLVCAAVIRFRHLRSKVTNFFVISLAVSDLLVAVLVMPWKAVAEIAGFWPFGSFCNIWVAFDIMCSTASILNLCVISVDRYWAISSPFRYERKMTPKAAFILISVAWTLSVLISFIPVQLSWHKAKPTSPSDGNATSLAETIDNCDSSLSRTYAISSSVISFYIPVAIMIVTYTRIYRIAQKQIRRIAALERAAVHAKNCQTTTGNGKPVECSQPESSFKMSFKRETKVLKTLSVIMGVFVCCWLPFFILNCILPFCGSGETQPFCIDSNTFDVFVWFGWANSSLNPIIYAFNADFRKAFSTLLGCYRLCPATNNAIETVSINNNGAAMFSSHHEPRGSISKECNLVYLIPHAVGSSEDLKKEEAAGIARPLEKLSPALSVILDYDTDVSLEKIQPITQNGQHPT

Experiment [5] has the same target. Nature of the experiment: HTS Assay for Allosteric Agonists of the Human D1 Dopamine Receptor: Primary Screen for Antagonists (AID 488983).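 Note: calcium flux response to an EC80 dopamine challenge measured with no-wash dye; % is set by controls: 0 for no effect and ±100 for the full control effect; nearly all actives have a fitted effect of over 65% in size.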 The gist of the method: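 Screening of inducible HEK293 T-REx D1 cells: compound first, EC80 dopamine 180 s later, each phase read kinetically for calcium over 180 s.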
Experiment [6] addresses Tyrosyl-DNA phosphodiesterase 1 (Homo sapiens) (UniProt Q9NUW8). Nature of the experiment: Confirmation Assay for Inhibitors of Tyrosyl-DNA Phosphodiesterase (TDP1) (AID 489007). Note: potency is the fitted concentration of half-maximal effect; nearly all actives have a fitted effect of over 40% in size. Conditions: recombinant human TDP1 enzymatic activity, dose-response. The method, boiled down: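 Confirmation of primary-screen follow-ups in a qHTS format. Substrate cleavage by Tdp1 (1 nM) of a 3'-phosphotyrosine-FITC, 5'-biotin oligo (15 nM) was monitored as decreased AlphaScreen signal after a 5 min room-temperature reaction.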

The target in experiment [7] is ATP-dependent 6-phosphofructokinase (Trypanosoma brucei brucei) (UniProt O15648). As to the kind of experiment: qHTS Assay to Find Inhibitors of T. brucei phosphofructokinase: hit validation (AID 492961).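 Note: luminescence reports ADP formed as PFK phosphorylates fructose-6-phosphate with ATP; series mostly up to about 51 µM; % is set by controls: 0 for no effect and ±100 for the full control effect.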 The gist of the method: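 Compounds titrated; %activity normalized to 0x and 1x enzyme controls, curve-fitted. Readout: ADP-Glo luminescence after 45 min room-temperature reaction of 1.25 nM PFK, 0.1 mM ATP, 0.5 mM F6P, pH 8.0.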

The target of experiment [8] is ATPase family AAA domain-containing protein 5 (Homo sapiens) (UniProt Q96QE3). Nature of the experiment: Validation screen for small molecules that inhibit ELG1-dependent DNA repair in human embryonic kidney (HEK293T) cells expressing luciferase-tagged ELG1 (AID 493107).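 Note: cells co-treated with the DNA-damaging agent 5-fluorouridine alongside compound; series mostly up to about 46 µM; % is set by controls: 0 for no effect and ±100 for the full control effect; inhibitors lower the ELG1-luciferase luminescence signal; nearly all actives have a fitted effect of over 70% in size.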 The method, boiled down: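 Quantitative HTS in HEK293T cells carrying luciferase-tagged ELG1, stimulated with 5-fluorouridine alongside compound for 16 hr. Loss of luciferase signal marks inhibition of ELG1 response.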
Chain of ATPase family AAA domain-containing protein 5 (Homo sapiens) (Q96QE3 whole entry, looked up, the tested form may be a part): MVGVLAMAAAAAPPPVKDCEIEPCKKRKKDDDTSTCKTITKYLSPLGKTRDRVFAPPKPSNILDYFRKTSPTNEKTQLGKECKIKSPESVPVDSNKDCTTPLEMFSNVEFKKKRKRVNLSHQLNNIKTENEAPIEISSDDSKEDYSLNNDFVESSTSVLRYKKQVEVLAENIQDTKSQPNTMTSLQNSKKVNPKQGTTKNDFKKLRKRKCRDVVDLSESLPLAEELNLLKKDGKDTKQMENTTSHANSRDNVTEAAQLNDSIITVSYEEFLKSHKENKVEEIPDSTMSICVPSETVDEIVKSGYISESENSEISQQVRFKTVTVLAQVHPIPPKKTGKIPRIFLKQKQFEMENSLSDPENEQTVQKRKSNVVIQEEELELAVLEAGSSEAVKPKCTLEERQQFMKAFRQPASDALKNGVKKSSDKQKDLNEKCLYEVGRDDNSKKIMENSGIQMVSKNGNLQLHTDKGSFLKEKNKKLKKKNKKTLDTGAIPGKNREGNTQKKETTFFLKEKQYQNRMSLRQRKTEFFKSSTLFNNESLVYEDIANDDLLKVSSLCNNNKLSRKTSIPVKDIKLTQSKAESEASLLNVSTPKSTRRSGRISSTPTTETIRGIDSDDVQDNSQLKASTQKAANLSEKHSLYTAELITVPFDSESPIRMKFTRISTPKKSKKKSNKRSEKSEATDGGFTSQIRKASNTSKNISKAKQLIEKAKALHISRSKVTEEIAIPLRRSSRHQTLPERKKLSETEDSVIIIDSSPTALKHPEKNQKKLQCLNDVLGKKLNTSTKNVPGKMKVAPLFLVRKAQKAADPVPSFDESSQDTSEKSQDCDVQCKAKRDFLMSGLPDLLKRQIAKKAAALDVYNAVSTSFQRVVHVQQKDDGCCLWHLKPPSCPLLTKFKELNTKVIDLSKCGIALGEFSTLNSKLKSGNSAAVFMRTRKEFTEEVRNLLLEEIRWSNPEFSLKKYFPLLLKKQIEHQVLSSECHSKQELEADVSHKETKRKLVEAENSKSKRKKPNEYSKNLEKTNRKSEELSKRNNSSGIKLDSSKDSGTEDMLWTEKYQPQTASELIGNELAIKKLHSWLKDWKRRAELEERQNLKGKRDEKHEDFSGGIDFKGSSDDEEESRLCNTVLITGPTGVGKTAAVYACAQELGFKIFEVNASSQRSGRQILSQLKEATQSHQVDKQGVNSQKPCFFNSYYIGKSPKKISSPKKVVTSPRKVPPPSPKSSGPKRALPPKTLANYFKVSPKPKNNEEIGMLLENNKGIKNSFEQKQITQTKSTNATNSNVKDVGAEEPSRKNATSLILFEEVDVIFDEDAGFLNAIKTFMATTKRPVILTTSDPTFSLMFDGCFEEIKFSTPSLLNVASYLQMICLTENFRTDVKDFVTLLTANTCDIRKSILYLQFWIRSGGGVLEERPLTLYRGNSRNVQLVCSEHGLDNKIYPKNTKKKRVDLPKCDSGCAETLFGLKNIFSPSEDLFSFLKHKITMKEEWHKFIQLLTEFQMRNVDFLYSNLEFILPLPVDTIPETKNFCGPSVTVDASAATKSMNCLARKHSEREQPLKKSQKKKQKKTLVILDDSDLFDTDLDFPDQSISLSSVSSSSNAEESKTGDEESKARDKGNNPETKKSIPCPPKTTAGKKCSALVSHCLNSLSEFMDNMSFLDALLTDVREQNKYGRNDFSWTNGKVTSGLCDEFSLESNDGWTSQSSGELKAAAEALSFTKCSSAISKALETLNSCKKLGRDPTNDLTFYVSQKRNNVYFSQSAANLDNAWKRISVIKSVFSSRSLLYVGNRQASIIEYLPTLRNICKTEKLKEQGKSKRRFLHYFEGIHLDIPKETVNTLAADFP

The target of experiment [9] is Thyrotropin-releasing hormone receptor (Homo sapiens) (UniProt P34981). Nature of the experiment: qHTS for Small Molecule Agonists and Allosteric Enhancers of Human TRH Receptor: Validation Screen for Agonists (AID 493127;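 active = calcium activation more than 3 SD above the typical response in the agonist read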;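 note: intracellular calcium rise by fluo-8 fluorescence before TRH EC20 addition; 0% is about no effect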). The following applies: TRH receptor agonist cell assay; at 2 µM; stronger effect = higher value. The gist of the method:
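Gq-coupled calcium mobilization in TRHR cells after compound addition, monitored kinetically with fluo-8 dye on an FDSS reader.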

A short description of experiment [10]: Validation screen for small molecules that induce DNA re-replication in SW480 colon adenocarcinoma cells (AID 504364). Note: 0% is about no effect. The method, boiled down:
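Cells are treated 48 hr with test compound, stained 40 min with Hoechst at 37 C, and scanned for nuclear fluorescence; compounds inducing re-replication increase nuclei with elevated intensity.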

Experiment [11] deals with Peptidyl-prolyl cis-trans isomerase NIMA-interacting 1 (Homo sapiens) (UniProt Q13526). Nature of the experiment: qHTS Validation Assay to Find Inhibitors of Pin1 (AID 504536; active = well fitted inhibition curve with a large enough effect in the polarisation, with a control signal flat, not every such curve was filed as active; the % refers to the polarisation;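 note: 0% = full Pin1 enzyme wells and -100% = no-enzyme wells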). The method, boiled down: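 Fluorescence polarization competition: compounds (titration) displace HiFluor-488-labeled Pin1-1b peptide from Pin1 (0.3 uM final) in pH 7.5 HEPES buffer with DTT, 10 min at room temperature; %Activity normalized to no-enzyme wells, curves fitted.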

The target of experiment [12] is Ubiquitin carboxyl-terminal hydrolase 1 (Homo sapiens) (UniProt O94782). Nature of the experiment: Inhibitors of USP1/UAF1: Pilot qHTS (AID 504865).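 Note: rhodamine fluorescence freed from ubiquitin-rhodamine substrate followed over time; top concentration of the series differs between compounds; % is set by controls: 0 for no effect and ±100 for the full control effect; nearly all actives have a fitted effect of over 35% in size.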 The method, boiled down: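 Kinetic fluorescence assay: 1nM USP1/UAF1, 15 min compound preincubation, then 150nM Ub-Rho; 480/540 nm.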
Chain of Ubiquitin carboxyl-terminal hydrolase 1 (Homo sapiens) (O94782 whole entry, looked up): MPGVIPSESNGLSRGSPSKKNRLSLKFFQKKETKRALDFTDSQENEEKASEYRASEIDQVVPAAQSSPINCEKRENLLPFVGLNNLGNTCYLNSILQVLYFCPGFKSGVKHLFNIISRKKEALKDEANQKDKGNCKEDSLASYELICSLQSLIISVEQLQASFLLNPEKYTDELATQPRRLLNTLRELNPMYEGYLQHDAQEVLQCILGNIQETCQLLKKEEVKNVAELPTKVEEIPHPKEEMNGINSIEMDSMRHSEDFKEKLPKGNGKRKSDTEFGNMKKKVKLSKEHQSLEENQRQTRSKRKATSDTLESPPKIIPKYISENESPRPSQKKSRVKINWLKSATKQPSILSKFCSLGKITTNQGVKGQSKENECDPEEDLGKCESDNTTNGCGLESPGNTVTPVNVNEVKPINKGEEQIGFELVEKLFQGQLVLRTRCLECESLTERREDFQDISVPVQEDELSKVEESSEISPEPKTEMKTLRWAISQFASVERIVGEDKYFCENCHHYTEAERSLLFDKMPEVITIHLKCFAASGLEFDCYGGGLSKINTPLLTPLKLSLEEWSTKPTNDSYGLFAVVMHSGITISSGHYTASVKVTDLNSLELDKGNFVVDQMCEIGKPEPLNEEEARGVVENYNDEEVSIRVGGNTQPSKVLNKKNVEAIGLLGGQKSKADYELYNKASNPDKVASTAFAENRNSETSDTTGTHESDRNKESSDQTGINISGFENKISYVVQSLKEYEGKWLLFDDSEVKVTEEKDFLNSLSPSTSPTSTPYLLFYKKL
Experiment [13] addresses D(1A) dopamine receptor (Homo sapiens) (UniProt P21728). Nature of the experiment: HTS Assay for Allosteric Agonists of the Human D1 Dopamine Receptor: Primary Screen for Agonists (AID 488981). Note: 0% is about no effect. The gist of the method:
as §1

A short description of experiment [14]: Nrf2 qHTS screen for inhibitors: Validation (AID 493153; active = well fitted inhibition curve with a large enough effect in the main read-out, with a control signal flat, not every such curve was filed as active). Conditions: Potency: luciferase luminescence; viability change: measured here: cytotoxicity max response. The method, boiled down:
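Dose-response validation uses reporter A549 cells with firefly luciferase under an antioxidant response element. Compounds stay on cells 18-24 h at 37°C, and luminescence indicates Nrf2-driven transcription.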

The nature of experiment [15]: qHTS for Inhibitors of Cell Surface uPA Generation: Validation Assay (AID 493164).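 Note: RAW 264.7 macrophage cells exposed to compound for 18 h; 0% is about no effect.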 The method, boiled down:
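RAW 264.7, 4000 cells/well, o/n plating; cpd 7-pt 1:5 dilution 2.45 nM–38.3 uM final; 18 h, 37 C/5% CO2; ATP-Lite, 5 s luminescence exposure.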

For experiment [16], the target named is Galactokinase (Homo sapiens) (UniProt P51570). As to the kind of experiment: qHTS Validation Assay for Inhibitors of Human Galactokinase (GALK) (AID 493189). Note: 0% is about no effect. The method, boiled down: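 Compounds were pin-transferred into ATP buffer, then GALK-galactose mix was added (final 5 nM enzyme, 100 uM galactose, 35 uM ATP). After 1 h at room temperature, remaining ATP was measured luminescently.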
Chain of Galactokinase (Homo sapiens) (P51570 whole entry, looked up): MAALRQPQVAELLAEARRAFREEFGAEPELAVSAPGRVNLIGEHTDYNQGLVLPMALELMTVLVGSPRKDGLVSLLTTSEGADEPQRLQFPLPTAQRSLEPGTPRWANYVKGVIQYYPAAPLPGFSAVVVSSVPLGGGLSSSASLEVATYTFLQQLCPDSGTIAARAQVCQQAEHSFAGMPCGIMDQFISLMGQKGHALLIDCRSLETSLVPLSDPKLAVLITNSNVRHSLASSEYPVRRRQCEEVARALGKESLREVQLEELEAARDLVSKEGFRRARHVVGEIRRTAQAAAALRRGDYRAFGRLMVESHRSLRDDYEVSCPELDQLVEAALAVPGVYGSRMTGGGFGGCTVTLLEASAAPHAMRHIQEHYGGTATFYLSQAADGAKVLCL

For experiment [17], the target named is Phosphoglycerate kinase, glycosomal (Trypanosoma brucei brucei) (UniProt P07378). Nature of the experiment: qHTS Validation Assay to Find Inhibitors of Phosphoglycerate Kinase (AID 504547).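 Note: control wells lack PGK and mark full inhibition.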 The method, boiled down: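 PGK activity was coupled to GAPDH (100nM final), which generates the unstable substrate 1,3-bisphosphoglycerate in-well. Reactions ran 60 minutes at room temperature in 100mM TEA pH 7.6, 5mM MgCl2, 0.01% Tween-20, then Kinase-Glo Plus luminescence was read.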

Experiment [18] deals with phosphoglycerate mutase (Leishmania major) (UniProt Q4Q090). As to the kind of experiment: qHTS Validation Assay to Find Inhibitors of Phosphoglycerate Mutase (AID 504548).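 Note: end-point luminescence from Kinase-GloPlus after the PGAM reaction; series mostly up to about 58 µM; % is set by controls: 0 for no effect and ±100 for the full control effect.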 The gist of the method:
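L. major PGAM (1.25nM final) was added to substrate buffer and pinned compound, incubated 45 minutes at room temperature, then Kinase-GloPlus added; luminescence read after 10 minutes. Buffer: 100 mM TEA pH 7.6, 5 mM MgCl2, 0.01% Tween-20.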

Experiment [19] is described as follows: qHTS for Inhibitors of ATXN expression: Validation of Cytotoxic Assay (AID 588349).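 Note: cells exposed to compound for 72 hr; % is set by controls: 0 for no effect and ±100 for the full control effect.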 The gist of the method: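 HEK293, compound dose series, 72 hr / 37 degrees C; viability via CellTiter Glo (intracellular ATP).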
Experiment [20] in a line: Validation screen for small molecules that induce genotoxicity in human embryonic kidney (HEK293T) cells expressing luciferase-tagged ELG1 (AID 493106). Note: 0% is about no effect. The method, boiled down: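 Reporter-gene quantitative HTS in HEK293T cells carrying luciferase-tagged ELG1, whose level climbs under genotoxic stress. Compound exposure lasts 16 hr at 37 °C before luciferase detection.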

“And” between values parts separate entries of the source, which are not always exact repeats. Identical values can stand only once. Results filed as inconclusive are left out. The source made the active and inactive calls. Unless noted, calls come from the whole dose curve; as a rule, active = well fitted curve in the direction sought with a large enough effect; inconclusive = small, poorly fitted or top-dose-only effect, or another doubt; inactive = no such curve, though single readings can be large; an effect the other way counts as inactive or inconclusive.

Chain of Thyrotropin-releasing hormone receptor (Homo sapiens) (P34981 whole entry, looked up): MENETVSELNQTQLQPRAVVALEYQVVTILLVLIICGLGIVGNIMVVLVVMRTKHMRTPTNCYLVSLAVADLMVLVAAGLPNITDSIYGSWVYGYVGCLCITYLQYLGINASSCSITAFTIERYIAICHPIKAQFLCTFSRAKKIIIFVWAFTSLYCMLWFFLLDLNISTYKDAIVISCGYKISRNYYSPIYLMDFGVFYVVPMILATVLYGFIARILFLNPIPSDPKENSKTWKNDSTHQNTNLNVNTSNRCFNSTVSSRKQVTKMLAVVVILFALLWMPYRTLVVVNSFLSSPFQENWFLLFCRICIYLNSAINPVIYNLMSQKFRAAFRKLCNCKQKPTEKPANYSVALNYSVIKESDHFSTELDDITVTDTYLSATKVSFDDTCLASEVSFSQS
Chain of Methanococcus maripaludis chaperonin (MmCpn) (Q6LX38 1-543): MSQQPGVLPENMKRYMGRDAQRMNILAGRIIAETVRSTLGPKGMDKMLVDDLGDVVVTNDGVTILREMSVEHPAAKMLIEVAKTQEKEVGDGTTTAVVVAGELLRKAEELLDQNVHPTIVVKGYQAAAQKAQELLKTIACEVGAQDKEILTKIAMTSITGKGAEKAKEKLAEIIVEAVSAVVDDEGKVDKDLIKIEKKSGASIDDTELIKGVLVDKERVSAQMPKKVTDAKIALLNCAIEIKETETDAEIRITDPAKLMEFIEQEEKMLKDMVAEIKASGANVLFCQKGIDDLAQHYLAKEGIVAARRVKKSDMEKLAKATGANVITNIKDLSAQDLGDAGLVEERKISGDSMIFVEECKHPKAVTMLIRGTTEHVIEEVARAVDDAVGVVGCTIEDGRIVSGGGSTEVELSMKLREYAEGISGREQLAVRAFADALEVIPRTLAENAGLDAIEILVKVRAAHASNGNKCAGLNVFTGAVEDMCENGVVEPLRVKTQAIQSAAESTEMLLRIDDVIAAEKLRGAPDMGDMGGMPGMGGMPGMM
Chain of phosphoglycerate mutase (Leishmania major) (Q4Q090 1-553): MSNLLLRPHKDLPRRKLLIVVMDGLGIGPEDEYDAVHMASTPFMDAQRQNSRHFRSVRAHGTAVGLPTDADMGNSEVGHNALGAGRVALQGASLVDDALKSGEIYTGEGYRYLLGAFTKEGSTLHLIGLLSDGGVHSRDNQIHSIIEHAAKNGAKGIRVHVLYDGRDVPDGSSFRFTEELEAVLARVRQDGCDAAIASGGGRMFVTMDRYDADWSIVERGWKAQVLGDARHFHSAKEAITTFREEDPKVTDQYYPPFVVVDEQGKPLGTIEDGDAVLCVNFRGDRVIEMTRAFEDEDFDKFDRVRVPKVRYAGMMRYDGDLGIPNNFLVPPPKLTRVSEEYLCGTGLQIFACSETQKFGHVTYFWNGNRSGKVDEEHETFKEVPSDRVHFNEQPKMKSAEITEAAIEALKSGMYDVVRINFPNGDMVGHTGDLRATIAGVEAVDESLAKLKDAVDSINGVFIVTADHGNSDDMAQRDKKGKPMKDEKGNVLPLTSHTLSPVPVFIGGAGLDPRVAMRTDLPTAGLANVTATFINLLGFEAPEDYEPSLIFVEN

For `CS(=O)(=O)Nc1ccc([N+](=O)[O-])cc1Oc1ccccc1`, the call in [1], in experiment [2] and in experiment [3] was inactive. Besides, the Potency entry in experiment [4], in experiment [5], in experiment [7], in [8], in experiment [10] and in experiment [11] was “inactive” each time. Besides, the Potency entry in experiment [12] is “inactive”. The Potency in experiment [6] is 8.91 µM (active). For the same molecule, in experiment [9], the activation is 1% (inactive).

Consider `Cn1cnc2c1c(=O)[nH]c(=O)n2C`, for which the molecule was called inactive in experiment [1], in experiment [2], in [3], in experiment [15], in experiment [18] and in experiment [19]. Moreover, the Potency result in experiment [13], in experiment [4], in experiment [5], in experiment [8], in [14] and in experiment [16] was “inactive” in each case. In addition, the Potency result in experiment [10], in experiment [11], in [17] and in experiment [12] was “inactive” each time. In addition, in experiment [9], the activation was 0.562% (inactive). The viability change in [14] was -9.08%.

Turning to `CC12CC3CC(C)(C1)CC(N)(C3)C2`, the call in [1], in experiment [3], in experiment [15], in [18] and in experiment [19] was inactive. Besides, the Potency result in experiment [13], in [4], in experiment [5], in [20], in experiment [8] and in experiment [14] was “inactive” each time. Moreover, the Potency entry in experiment [16], in experiment [10], in experiment [11], in experiment [17] and in experiment [12] was “inactive” in each case. Moreover, in [14], the viability change is -3.89%.

As to `CC(C)NCC(O)c1ccc(O)c(O)c1` (stereo not given), the outcome in experiment [2], in [3] and in experiment [15] was inactive. Also, the Potency entry in experiment [13], in experiment [4], in experiment [5], in experiment [8], in experiment [14] and in [16] was “inactive” each time. For the same molecule, the Potency result in experiment [10], in [11] and in experiment [12] was “inactive” each time. Besides, the activation in experiment [9] was 0.688% (inactive) and 0.188% (inactive). Besides, the viability change in experiment [14] was -5.16%.

Turning to `CC(CCc1ccc(O)cc1)NCCc1ccc(O)c(O)c1` (stereo not given), the outcome in [2], in experiment [3] and in experiment [15] was inactive. Also, the Potency result in experiment [13], in experiment [5], in experiment [8], in [14], in [16] and in [10] was “inactive” throughout. Also, the Potency result in experiment [11] and in experiment [12] was “inactive” each time. Besides, the activation in [9] is 1.06% (inactive). The viability change in experiment [14] is 2.92%.

On to `CN1CCN(CCCN2c3ccccc3Sc3ccc(Cl)cc32)CC1`, for which the molecule was called inactive in [1], in experiment [3], in [15] and in experiment [18]. For the same molecule, the Potency entry in [13], in experiment [4], in experiment [20], in experiment [8], in experiment [16] and in [11] was “inactive” in each case. In experiment [17], the Potency result is “inactive”.

In the case of `COc1ccc2[nH]cc(CCNC(C)=O)c2c1`, the result in experiment [2], in experiment [3], in experiment [15], in [18] and in experiment [19] was inactive. Further, the Potency entry in [13], in [4], in experiment [5], in experiment [14], in experiment [16] and in experiment [10] was “inactive” throughout. Also, the Potency entry in [11], in experiment [17] and in experiment [12] was “inactive” each time. The activation in [9] was -2.38% (inactive). For the same molecule, in experiment [14], the viability change is -12.9%.

Take `CCN1CCCC1CNC(=O)c1cc(S(=O)(=O)CC)c(N)cc1OC` (stereo not given): the result in experiment [1], in experiment [15], in [18] and in experiment [19] was inactive. In addition, the Potency result in experiment [4], in experiment [5], in experiment [20], in [8], in [14] and in experiment [11] was “inactive” throughout. The Potency result in experiment [17] and in experiment [12] was “inactive” throughout. Further, the viability change in experiment [14] is 7.74%.

Take `Cc1cc(C(C)(C)C)cc(C)c1CC1=NCCN1`: the result in experiment [2], in experiment [3], in [15] and in experiment [19] was inactive. Also, the Potency entry in [4], in experiment [5], in experiment [7], in experiment [20], in experiment [8] and in [14] was “inactive” in each case. Further, the Potency result in experiment [16], in [10], in [11], in [17] and in experiment [12] was “inactive” each time. Also, the viability change in experiment [14] amounted to 1.17%.
